# Laboratory results from article PMC7862700, “An all-to-all approach to the identification of sequence-specific readers for epigenetic DNA modifications on cytosine”.
# Columns and labels:
# Assay in all cases: DAPPL (digital affinity profiling via proximity ligation, sequencing); 10 mM Tris-HCl pH 7.5, 50 mM NaCl, 1 mM DTT, 4% glycerol, room temperature, 30 min; GST-TFs on glutathione beads, 16-mer random dsDNA library, 0.1% formaldehyde crosslink after washing; high values mean tight binding
# FEV = molecular target: T1, FEV (Homo sapiens, UniProt Q99581 1-238); details: protein: recombinant; tags: N-terminal GST; dsDNA, one strand shown
# T1 sequence: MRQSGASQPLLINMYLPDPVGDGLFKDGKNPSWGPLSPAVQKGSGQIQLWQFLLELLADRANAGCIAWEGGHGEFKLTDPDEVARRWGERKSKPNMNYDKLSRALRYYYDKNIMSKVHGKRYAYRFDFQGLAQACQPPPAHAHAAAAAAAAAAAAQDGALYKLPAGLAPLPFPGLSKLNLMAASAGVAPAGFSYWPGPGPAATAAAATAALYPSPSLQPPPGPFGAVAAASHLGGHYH
# Outline: (§1)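 GST fusions of human transcription factors were expressed in yeast and captured with glutathione beads. Once given DNA barcodes and pooled alongside a tag-only sample, they were incubated for 30 min at room temperature with 200 nmole of a random double-stranded 16-mer DNA library in Tris/NaCl/DTT/glycerol buffer, then washed, crosslinked (0.1% formaldehyde), proximity-ligated, PCR-amplified and sequenced on an Illumina NextSeq500. The binding signal of each hexamer is its read frequency for a factor divided by its frequency for the tag-only sample.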
# ETV5 = ETV5 (Homo sapiens, UniProt P41161 1-510); details: protein: recombinant; tags: N-terminal GST; dsDNA, one strand shown
# Outline: as §1
# HSF1 = HSF1 (Homo sapiens, UniProt Q00613 1-529); details: protein: recombinant; tags: N-terminal GST; chain copies: 3; dsDNA, one strand shown
# Outline: as §1
# SPIC = molecular target: T2, SPIC (Homo sapiens, UniProt Q8N5J4 1-248); details: protein: recombinant; tags: N-terminal GST; dsDNA, one strand shown
# T2 sequence: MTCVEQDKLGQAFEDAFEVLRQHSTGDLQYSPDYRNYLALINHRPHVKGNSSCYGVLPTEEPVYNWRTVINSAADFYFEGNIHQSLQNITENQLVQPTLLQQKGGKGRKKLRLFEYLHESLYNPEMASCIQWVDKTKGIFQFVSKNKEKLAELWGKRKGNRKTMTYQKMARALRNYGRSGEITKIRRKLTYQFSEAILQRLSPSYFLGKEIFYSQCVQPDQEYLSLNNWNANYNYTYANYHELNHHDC
# Outline: as §1
# ELF4 = ELF4 (Homo sapiens, UniProt Q99607 1-663); details: protein: recombinant; tags: N-terminal GST; dsDNA, one strand shown
# Outline: as §1
# ELK4 = molecular target: T3, ELK4 (Homo sapiens, UniProt P28324-2 1-405); details: protein: recombinant; tags: N-terminal GST; dsDNA, one strand shown
# T3 sequence: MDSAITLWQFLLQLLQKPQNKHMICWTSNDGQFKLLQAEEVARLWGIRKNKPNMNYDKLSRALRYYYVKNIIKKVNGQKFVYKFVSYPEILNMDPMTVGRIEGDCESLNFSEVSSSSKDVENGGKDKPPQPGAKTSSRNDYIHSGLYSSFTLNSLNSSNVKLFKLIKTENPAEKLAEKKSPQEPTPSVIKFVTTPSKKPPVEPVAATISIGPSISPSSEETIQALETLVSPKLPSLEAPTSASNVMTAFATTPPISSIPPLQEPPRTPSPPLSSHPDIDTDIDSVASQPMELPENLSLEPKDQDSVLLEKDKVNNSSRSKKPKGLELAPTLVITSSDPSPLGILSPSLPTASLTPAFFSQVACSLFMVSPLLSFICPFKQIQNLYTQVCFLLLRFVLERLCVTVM
# Outline: as §1
# ETV2 = molecular target: T4, ETV2 (Homo sapiens, UniProt O00321 1-342); details: protein: recombinant; tags: N-terminal GST; dsDNA, one strand shown
# T4 sequence: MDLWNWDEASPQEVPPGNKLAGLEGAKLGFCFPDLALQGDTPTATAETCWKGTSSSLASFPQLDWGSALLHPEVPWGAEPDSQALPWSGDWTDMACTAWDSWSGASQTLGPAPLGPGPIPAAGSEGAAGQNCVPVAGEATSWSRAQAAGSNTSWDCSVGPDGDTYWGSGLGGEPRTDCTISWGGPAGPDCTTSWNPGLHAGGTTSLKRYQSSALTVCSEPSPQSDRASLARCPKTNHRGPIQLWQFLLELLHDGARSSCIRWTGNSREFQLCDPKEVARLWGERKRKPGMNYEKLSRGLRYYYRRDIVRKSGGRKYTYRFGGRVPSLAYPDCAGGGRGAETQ
# Outline: as §1
# ELF3 = molecular target: T5, ELF3 (Homo sapiens, UniProt P78545 1-371); details: protein: recombinant; tags: N-terminal GST; dsDNA, one strand shown
# T5 sequence: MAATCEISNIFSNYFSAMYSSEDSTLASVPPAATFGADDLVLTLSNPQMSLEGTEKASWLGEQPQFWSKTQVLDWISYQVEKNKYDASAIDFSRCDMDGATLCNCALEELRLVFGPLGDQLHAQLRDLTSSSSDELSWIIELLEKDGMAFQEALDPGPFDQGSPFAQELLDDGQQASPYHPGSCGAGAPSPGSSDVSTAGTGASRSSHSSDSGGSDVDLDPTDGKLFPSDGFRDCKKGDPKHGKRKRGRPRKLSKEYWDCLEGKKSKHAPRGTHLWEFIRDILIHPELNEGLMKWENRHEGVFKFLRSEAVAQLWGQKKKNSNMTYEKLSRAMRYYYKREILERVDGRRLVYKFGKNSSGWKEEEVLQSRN
# Outline: as §1
# CRX = CRX (Homo sapiens, UniProt O43186 1-299); details: protein: recombinant; tags: N-terminal GST; dsDNA, one strand shown
# Outline: as §1
# ETV1 = ETV1 (Homo sapiens, UniProt P50549 1-477); details: protein: recombinant; tags: N-terminal GST; dsDNA, one strand shown
# Outline: as §1
# ETV5, sequence (P41161 whole entry): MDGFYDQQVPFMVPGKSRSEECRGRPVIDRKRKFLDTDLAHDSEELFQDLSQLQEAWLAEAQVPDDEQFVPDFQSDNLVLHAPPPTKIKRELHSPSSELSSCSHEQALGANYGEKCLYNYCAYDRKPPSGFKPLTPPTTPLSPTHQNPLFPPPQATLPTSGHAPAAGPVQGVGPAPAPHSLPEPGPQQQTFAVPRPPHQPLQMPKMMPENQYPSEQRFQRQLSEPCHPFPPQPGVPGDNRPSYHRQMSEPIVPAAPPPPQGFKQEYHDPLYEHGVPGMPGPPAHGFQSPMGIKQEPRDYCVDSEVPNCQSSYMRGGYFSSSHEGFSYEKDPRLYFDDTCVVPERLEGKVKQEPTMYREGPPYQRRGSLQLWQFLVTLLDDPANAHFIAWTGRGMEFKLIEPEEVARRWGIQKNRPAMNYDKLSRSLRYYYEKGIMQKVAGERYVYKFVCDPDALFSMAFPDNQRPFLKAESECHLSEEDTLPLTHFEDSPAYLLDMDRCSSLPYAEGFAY
# ETV1, sequence (P50549 whole entry): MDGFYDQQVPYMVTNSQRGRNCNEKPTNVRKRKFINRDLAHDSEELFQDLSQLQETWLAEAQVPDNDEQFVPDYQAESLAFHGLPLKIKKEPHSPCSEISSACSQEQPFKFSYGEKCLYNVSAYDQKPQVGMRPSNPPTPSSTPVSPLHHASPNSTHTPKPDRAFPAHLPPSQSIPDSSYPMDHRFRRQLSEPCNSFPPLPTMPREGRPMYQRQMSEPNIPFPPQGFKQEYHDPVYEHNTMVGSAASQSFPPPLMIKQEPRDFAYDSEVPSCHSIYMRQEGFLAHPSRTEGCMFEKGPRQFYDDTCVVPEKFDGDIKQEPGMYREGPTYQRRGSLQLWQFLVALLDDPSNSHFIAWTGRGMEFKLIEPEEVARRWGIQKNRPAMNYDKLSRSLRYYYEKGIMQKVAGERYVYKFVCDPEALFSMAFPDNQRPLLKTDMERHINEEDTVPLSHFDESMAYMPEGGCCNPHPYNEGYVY
# HSF1, sequence (Q00613 whole entry): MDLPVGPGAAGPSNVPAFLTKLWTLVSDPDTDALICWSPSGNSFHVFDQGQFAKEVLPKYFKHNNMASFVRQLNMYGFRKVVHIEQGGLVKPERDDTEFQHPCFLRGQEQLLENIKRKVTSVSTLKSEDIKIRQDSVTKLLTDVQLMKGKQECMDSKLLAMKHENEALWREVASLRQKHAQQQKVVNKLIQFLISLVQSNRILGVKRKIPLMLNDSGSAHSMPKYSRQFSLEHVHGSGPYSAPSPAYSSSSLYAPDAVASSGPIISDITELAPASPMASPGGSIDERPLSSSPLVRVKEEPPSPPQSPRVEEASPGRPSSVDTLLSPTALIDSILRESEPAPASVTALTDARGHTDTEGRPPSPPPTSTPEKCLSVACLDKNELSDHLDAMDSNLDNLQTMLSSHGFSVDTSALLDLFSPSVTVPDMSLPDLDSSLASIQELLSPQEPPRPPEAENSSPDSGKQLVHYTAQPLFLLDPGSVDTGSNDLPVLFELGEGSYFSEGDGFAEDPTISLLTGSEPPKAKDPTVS
# CRX, sequence (O43186 whole entry): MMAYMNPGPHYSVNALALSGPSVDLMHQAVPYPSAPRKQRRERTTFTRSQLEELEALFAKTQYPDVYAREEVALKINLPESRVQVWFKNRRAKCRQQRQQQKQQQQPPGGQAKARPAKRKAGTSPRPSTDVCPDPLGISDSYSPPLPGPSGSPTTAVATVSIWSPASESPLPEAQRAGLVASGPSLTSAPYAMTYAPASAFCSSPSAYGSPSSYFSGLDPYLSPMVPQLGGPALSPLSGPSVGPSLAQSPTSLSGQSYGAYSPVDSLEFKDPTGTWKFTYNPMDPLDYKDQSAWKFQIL
# ELF4, sequence (Q99607 whole entry): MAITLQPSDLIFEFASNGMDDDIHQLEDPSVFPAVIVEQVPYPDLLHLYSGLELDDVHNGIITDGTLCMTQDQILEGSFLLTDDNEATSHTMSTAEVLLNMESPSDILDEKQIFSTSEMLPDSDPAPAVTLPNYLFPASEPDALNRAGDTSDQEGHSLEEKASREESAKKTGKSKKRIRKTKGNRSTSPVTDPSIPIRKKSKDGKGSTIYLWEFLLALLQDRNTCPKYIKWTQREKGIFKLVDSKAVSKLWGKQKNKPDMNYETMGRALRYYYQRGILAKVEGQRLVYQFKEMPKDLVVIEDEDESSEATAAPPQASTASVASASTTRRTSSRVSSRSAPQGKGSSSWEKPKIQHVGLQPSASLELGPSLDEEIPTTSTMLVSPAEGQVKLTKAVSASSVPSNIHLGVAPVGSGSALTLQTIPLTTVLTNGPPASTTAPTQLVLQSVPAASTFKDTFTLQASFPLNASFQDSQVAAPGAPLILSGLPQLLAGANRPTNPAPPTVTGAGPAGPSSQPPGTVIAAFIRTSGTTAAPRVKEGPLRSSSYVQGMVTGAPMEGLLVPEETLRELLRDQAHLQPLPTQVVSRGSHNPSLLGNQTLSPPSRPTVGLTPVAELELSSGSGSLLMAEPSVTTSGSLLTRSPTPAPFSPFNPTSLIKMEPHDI
Sequence,binding signal (FEV),binding signal (ETV5),binding signal (HSF1),binding signal (SPIC),binding signal (ELF4),binding signal (ELK4),binding signal (ETV2),binding signal (ELF3),binding signal (CRX),binding signal (ETV1)
GGTCTT,"1.07 fold enrichment (6-mer frequency, TF over GST control)","1.14 fold enrichment (6-mer frequency, TF over GST control)","1.05 fold enrichment (6-mer frequency, TF over GST control)","1.02 fold enrichment (6-mer frequency, TF over GST control)","1.15 fold enrichment (6-mer frequency, TF over GST control)","1.11 fold enrichment (6-mer frequency, TF over GST control)","1.08 fold enrichment (6-mer frequency, TF over GST control)","1.04 fold enrichment (6-mer frequency, TF over GST control)","1.15 fold enrichment (6-mer frequency, TF over GST control)","1.11 fold enrichment (6-mer frequency, TF over GST control)"
CCATTT,"1.5 fold enrichment (6-mer frequency, TF over GST control)","1.47 fold enrichment (6-mer frequency, TF over GST control)","1.01 fold enrichment (6-mer frequency, TF over GST control)","1.42 fold enrichment (6-mer frequency, TF over GST control)","1.32 fold enrichment (6-mer frequency, TF over GST control)","1.41 fold enrichment (6-mer frequency, TF over GST control)","1.38 fold enrichment (6-mer frequency, TF over GST control)","1.28 fold enrichment (6-mer frequency, TF over GST control)","1.01 fold enrichment (6-mer frequency, TF over GST control)","1.36 fold enrichment (6-mer frequency, TF over GST control)"
TCATCT,"1.08 fold enrichment (6-mer frequency, TF over GST control)","1.19 fold enrichment (6-mer frequency, TF over GST control)","1.44 fold enrichment (6-mer frequency, TF over GST control)","1.32 fold enrichment (6-mer frequency, TF over GST control)","1.18 fold enrichment (6-mer frequency, TF over GST control)","1.59 fold enrichment (6-mer frequency, TF over GST control)","1.38 fold enrichment (6-mer frequency, TF over GST control)","1.37 fold enrichment (6-mer frequency, TF over GST control)","1.5 fold enrichment (6-mer frequency, TF over GST control)","1.15 fold enrichment (6-mer frequency, TF over GST control)"
ACGAAA,"1.15 fold enrichment (6-mer frequency, TF over GST control)","1.15 fold enrichment (6-mer frequency, TF over GST control)","1.44 fold enrichment (6-mer frequency, TF over GST control)","1.02 fold enrichment (6-mer frequency, TF over GST control)","1.16 fold enrichment (6-mer frequency, TF over GST control)","1.24 fold enrichment (6-mer frequency, TF over GST control)","1.13 fold enrichment (6-mer frequency, TF over GST control)","1.19 fold enrichment (6-mer frequency, TF over GST control)","1.09 fold enrichment (6-mer frequency, TF over GST control)","1.12 fold enrichment (6-mer frequency, TF over GST control)"
CTTCCC,"1.91 fold enrichment (6-mer frequency, TF over GST control)","2.24 fold enrichment (6-mer frequency, TF over GST control)","1.55 fold enrichment (6-mer frequency, TF over GST control)","2.34 fold enrichment (6-mer frequency, TF over GST control)","1.95 fold enrichment (6-mer frequency, TF over GST control)","1.81 fold enrichment (6-mer frequency, TF over GST control)","2.4 fold enrichment (6-mer frequency, TF over GST control)","2.12 fold enrichment (6-mer frequency, TF over GST control)","1.33 fold enrichment (6-mer frequency, TF over GST control)","2.01 fold enrichment (6-mer frequency, TF over GST control)"
TTACAT,"1.3 fold enrichment (6-mer frequency, TF over GST control)","1.31 fold enrichment (6-mer frequency, TF over GST control)","1.45 fold enrichment (6-mer frequency, TF over GST control)","1.34 fold enrichment (6-mer frequency, TF over GST control)","1.34 fold enrichment (6-mer frequency, TF over GST control)","1.34 fold enrichment (6-mer frequency, TF over GST control)","1.43 fold enrichment (6-mer frequency, TF over GST control)","1.4 fold enrichment (6-mer frequency, TF over GST control)","1.81 fold enrichment (6-mer frequency, TF over GST control)","1.39 fold enrichment (6-mer frequency, TF over GST control)"
TCCTTC,"2.2 fold enrichment (6-mer frequency, TF over GST control)","2.1 fold enrichment (6-mer frequency, TF over GST control)","2.13 fold enrichment (6-mer frequency, TF over GST control)","2.26 fold enrichment (6-mer frequency, TF over GST control)","2.08 fold enrichment (6-mer frequency, TF over GST control)","2.04 fold enrichment (6-mer frequency, TF over GST control)","2.47 fold enrichment (6-mer frequency, TF over GST control)","1.85 fold enrichment (6-mer frequency, TF over GST control)","1.72 fold enrichment (6-mer frequency, TF over GST control)","2.05 fold enrichment (6-mer frequency, TF over GST control)"
TCTCTA,"1.32 fold enrichment (6-mer frequency, TF over GST control)","1.21 fold enrichment (6-mer frequency, TF over GST control)","1.74 fold enrichment (6-mer frequency, TF over GST control)","1.38 fold enrichment (6-mer frequency, TF over GST control)","1.25 fold enrichment (6-mer frequency, TF over GST control)","1.22 fold enrichment (6-mer frequency, TF over GST control)","1.24 fold enrichment (6-mer frequency, TF over GST control)","1.28 fold enrichment (6-mer frequency, TF over GST control)","1.56 fold enrichment (6-mer frequency, TF over GST control)","1.2 fold enrichment (6-mer frequency, TF over GST control)"
